We go through 85 molecules from article PMC4336329 (PLoS ONE, 2015).

Screen size: about 310,000 compounds; about 14,000 (4.5%) showed an effect of 50% or more. The effect is printed as a negative number. The entries come from a sample that favours strong results as a whole.
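Further: peak tail current of the secondary pulse compared with the same well before compound.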

For the test, the target named is human ether-à-go-go-related gene (hERG) potassium channel (human, UniProt Q12809). The test is described as follows: primary screen, population patch clamp on CHO cells stably expressing hERG; higher = less effect of the substance.
Chain of human ether-à-go-go-related gene (hERG) potassium channel (Q12809 whole entry, looked up): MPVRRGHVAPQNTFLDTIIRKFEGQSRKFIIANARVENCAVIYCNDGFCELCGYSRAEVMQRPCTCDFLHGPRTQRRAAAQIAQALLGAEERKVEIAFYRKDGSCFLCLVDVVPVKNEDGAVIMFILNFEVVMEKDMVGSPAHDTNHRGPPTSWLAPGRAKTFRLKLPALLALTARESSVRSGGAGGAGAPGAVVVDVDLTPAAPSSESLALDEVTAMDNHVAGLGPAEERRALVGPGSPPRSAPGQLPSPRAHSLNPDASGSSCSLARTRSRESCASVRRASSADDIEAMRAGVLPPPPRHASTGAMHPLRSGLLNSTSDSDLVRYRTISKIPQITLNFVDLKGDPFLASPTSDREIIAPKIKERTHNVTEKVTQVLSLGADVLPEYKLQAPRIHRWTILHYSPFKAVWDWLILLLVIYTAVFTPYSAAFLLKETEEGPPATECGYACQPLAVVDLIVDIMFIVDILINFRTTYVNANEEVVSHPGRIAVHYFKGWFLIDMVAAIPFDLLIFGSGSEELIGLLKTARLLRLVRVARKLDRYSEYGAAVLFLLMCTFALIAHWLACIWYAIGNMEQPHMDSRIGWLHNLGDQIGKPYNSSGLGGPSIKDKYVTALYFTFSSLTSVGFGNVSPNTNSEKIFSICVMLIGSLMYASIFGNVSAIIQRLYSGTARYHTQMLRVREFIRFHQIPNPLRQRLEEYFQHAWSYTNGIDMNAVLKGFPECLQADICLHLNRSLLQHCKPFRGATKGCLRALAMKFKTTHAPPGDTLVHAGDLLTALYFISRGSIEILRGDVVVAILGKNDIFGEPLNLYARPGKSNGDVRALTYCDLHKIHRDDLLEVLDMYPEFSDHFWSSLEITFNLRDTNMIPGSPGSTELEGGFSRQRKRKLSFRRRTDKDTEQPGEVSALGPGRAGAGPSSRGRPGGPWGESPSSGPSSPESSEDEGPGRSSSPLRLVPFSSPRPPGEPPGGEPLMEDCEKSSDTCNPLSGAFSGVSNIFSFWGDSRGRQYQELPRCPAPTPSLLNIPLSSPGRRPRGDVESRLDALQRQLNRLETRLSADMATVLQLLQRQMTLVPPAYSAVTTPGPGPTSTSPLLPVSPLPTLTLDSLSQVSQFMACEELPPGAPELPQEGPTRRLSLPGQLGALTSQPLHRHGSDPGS
In the case of `Cc1cccc(NC(=O)CNC(=O)Cc2ccc(S(=O)(=O)N3CCOCC3)s2)c1C`, the “hERG current change (%, negative = inhibition) at 10uM” value worked out at 5.91%. On to `O=C(CCC(=O)N1CCSc2ccccc21)Nc1ccc(F)cc1`, for which the “hERG current change (%, negative = inhibition) at 10uM” value is given as -4.12%. For `CCCN1C(=O)c2ccccc2NC1c1ccc(Cl)c(Cl)c1` (stereo not shown) the value was 6.85%; for `Cc1ccccc1OCC(=O)NCCS(=O)(=O)N1CCN(c2ccc(F)cc2)CC1`, -66.6%. In the case of `Cc1cc(N2CCc3ccccc32)n2ncnc2n1`, the “hERG current change (%, negative = inhibition) at 10uM” value amounted to -0.558%. Next, `CN1C(=S)SC(/[N+]([O-])=C\c2ccccc2)C1(C)C` (stereo not shown): -15.4%.

Turning to `CCc1ccc(C2C(=O)c3ccccc3C2=O)cc1`, the “hERG current change (%, negative = inhibition) at 10uM” value was found to be -3.18%.

As for `CCN(CC(=O)Nc1c(F)cccc1F)C(=O)CCC(=O)c1ccc(F)cc1`, the “hERG current change (%, negative = inhibition) at 10uM” value is -12.1%. Next, `CCCCCCC1CC(CC(=O)Nc2ccc([N+](=O)[O-])cc2)C(=O)O1` (stereo not shown): -12.4%; `COC(=O)C1N2C(=O)[C@@H](NC(=O)COc3ccccc3)[C@H]2SC1(C)C` (stereo partly shown): -4.31%.

Consider `O=C(NC(=S)Nc1ccccc1C(=O)O)c1cncc(Br)c1`, for which the “hERG current change (%, negative = inhibition) at 10uM” value was 23%. For `CC(C)CCN(C(=S)Nc1cccc(F)c1)C1CCN(C(C)C)CC1`, the “hERG current change (%, negative = inhibition) at 10uM” value turned out to be -42.9%.

Take `CC(=O)c1c(C)[n+]([O-])c2ccc3c(non3O)c12`: the “hERG current change (%, negative = inhibition) at 10uM” value is 13.6%. Turning to `CCOC(=O)C1CCCCN1Cc1cc(OC)ccc1OC` (stereo not shown), the “hERG current change (%, negative = inhibition) at 10uM” value came out at 5.17%. Turning to `CN1C(C(=O)NCCc2cccs2)CC2Cn3c(nc4cc(Cl)c(Cl)cc43)C21` (stereo not shown), the “hERG current change (%, negative = inhibition) at 10uM” value is given as -63.6%. For `O=C(c1ccco1)N1CCN(c2ncnc3c(-c4ccccc4)nsc23)CC1` the value was -14.2%; for `O=C(c1ccc2nc[nH]c2c1)N1CCN(c2cccc(C(F)(F)F)c2)CC1`, -11.4%. With `Cc1ccc(S(=O)(=O)N2CCN(CC(=O)N/N=C/c3ccccc3OCC(=O)O)CC2)cc1`, the “hERG current change (%, negative = inhibition) at 10uM” value is given as 10.5%. As for `COc1ccc(C(=O)N2CCN(CCc3ccccc3)CC2)cc1[N+](=O)[O-]`, the “hERG current change (%, negative = inhibition) at 10uM” value is -75.6%. As to `CC1(C(=O)NCCCNc2ncc(C(F)(F)F)cc2Cl)C=CCN1C(=O)c1ccccc1` (stereo not shown), the “hERG current change (%, negative = inhibition) at 10uM” value is listed as -56.4%. Next, `O=C(CSc1nnnn1-c1cccc2ccccc12)N1CCOCC1`: -25%; `CCOC(=O)c1cn(Cc2ccccc2)nc1-c1ccccc1`: -8.37%; `O=C(Nc1ccccc1Oc1cccnc1)C1CCCN(Cc2ccccc2O)C1` (stereo not shown): -57.2%. Next, `COc1ccc(NC(=O)CSc2nnc(-c3cccs3)n2N)c(OC)c1`: 0.565%; `CCCC1(C(=O)OCC)NC(c2ccc(N(C)C)cc2)C2C(=O)N(c3ccc(F)cc3)C(=O)C21` (stereo not shown): -8.18%; `O=C(NCCCC1CCCC1)C1CCC(=O)N(Cc2ccc(Cl)cc2)C1` (stereo not shown): -61.4%. Next, `CN1CCN(C(c2ccccc2)c2ccc(Cl)cc2)CC1.Cl` (stereo not shown): -60.9%; `CNC(=O)CC1C(=O)N(c2ccc(F)cc2)C(=S)N1NC(=O)c1ccc(Br)cc1` (stereo not shown): 2.82%.

As for `CC(C)(C)c1ccc(OCCCNCc2ccccc2)cc1.O=C(O)C(=O)O`, the “hERG current change (%, negative = inhibition) at 10uM” value was -19.5%.

With `Cc1ccc(NC(=O)CCN2CC(C)OC(C)C2)cc1C.Cl` (stereo not shown), the “hERG current change (%, negative = inhibition) at 10uM” value is reported as 19.1%. For `COC(=O)CCC(=O)OC1(C)C(=O)C2=CN(CC3CC3)C(c3ccc(OC)cc3)=CC2=C(Br)C1=O` (stereo not shown) the value was 4.74%; for `O=C(Nc1ccc(N2CCCCC2)cc1)c1cc(S(=O)(=O)N2CCOCC2)ccc1F`, -9.76%. With `O=C(O)C(=O)O.O=C(c1ccncc1)N1CCN(C2CCCCC2)CC1`, the “hERG current change (%, negative = inhibition) at 10uM” value is -23.4%.

As for `Cc1ccc(-n2c(CSc3nc(C)cc(C)n3)nnc2SCC(=O)N2CCCC2)cc1`, the “hERG current change (%, negative = inhibition) at 10uM” value was -8.81%. For `COc1ccccc1N1CCN(C(=O)c2cc(-c3ccccc3)on2)CC1` the value was 8.22%. Consider `O=C(CSc1nc2c(sc3ccccc32)c(=O)n1CCCN1CCCC1)NCc1ccccc1`, for which the “hERG current change (%, negative = inhibition) at 10uM” value is on record as -80.8%. For `CC(=O)Nc1ccc(NS(=O)(=O)c2ccccc2)cc1` the value was 17.1%; for `COc1ccc(CN(C)CC(O)COc2ccc(-c3ccccc3)cc2)cc1OC` (stereo not shown), -69.4%. Turning to `CCC(C)C(NC(=O)CCCNC(=O)CCC(=O)OC1O[C@H]2OC3(C)CC[C@H]4[C@H](C)CCC(C1C)C24OO3)C(=O)O` (stereo partly shown), the “hERG current change (%, negative = inhibition) at 10uM” value worked out at 4.12%. For `COc1ccc(N=Cc2c(O)n(-c3ccc(OC)cc3)c(=O)c3ccccc23)cc1`, the “hERG current change (%, negative = inhibition) at 10uM” value is reported as 15.2%.

On to `O=S(=O)(Nc1ncccn1)c1ccc(NC(=S)NCc2cccnc2)cc1`, for which the “hERG current change (%, negative = inhibition) at 10uM” value is listed as 33.8%.

With `CCc1c(C)nc2ncnn2c1N1CCCC(C(=O)Nc2ccc(NC(C)=O)cc2)C1` (stereo not shown), the “hERG current change (%, negative = inhibition) at 10uM” value amounted to 14.2%. For `CN1CCN(C(=S)c2ccc(Br)cc2)CC1` the value was -35.9%; for `CC(Sc1nc(N)cc(=O)[nH]1)C(=O)NC1CCCCC1` (stereo not shown), -4%. Next, `Cn1c(N)c(C(=O)COC(=O)C2CCCCC2)c(=O)n(C)c1=O`: -11.2%; `COc1ccccc1NS(=O)(=O)c1cccc(NC(=O)c2nc3nc(C)cc(C)n3n2)c1`: -55.2%; `COc1ccc(OC)c(C(=O)NC(CC(N)=O)c2ccc(N3CCC(Cc4ccccc4)CC3)c([N+](=O)[O-])c2)c1` (stereo not shown): -5.07%.

Take `O=C1CCCC2=C1C(c1cccs1)n1nc(SCc3ccc(C(=O)O)cc3)nc1N2` (stereo not shown): the “hERG current change (%, negative = inhibition) at 10uM” value was 2.81%.

In the case of `O=C(CCCc1ccccc1)Nc1ccc(Br)cc1F`, the “hERG current change (%, negative = inhibition) at 10uM” value is 14.4%. In the case of `CN(CCO)C(=O)c1ccc(-c2nn(C)c(=O)c3ccccc23)cc1`, the “hERG current change (%, negative = inhibition) at 10uM” value is recorded as 10.9%. On to `Br.c1ccc(-c2cc3n(c2)CCc2ccccc2-3)cc1`, for which the “hERG current change (%, negative = inhibition) at 10uM” value was 4.17%. As to `N#Cc1c(F)cccc1N1CCC(C#N)CC1`, the “hERG current change (%, negative = inhibition) at 10uM” value is reported as 8.29%. Consider `COc1cccc(CNC(=O)CCC(=O)n2ncc3cc(C)ccc32)c1OC`, for which the “hERG current change (%, negative = inhibition) at 10uM” value is reported as 3.67%.

Regarding `COc1ccc2c(c1)C=C(CN1CCN(C(C)C)C(CCO)C1)CO2` (stereo not shown), the “hERG current change (%, negative = inhibition) at 10uM” value amounted to 5.68%. With `Cc1ccc(OCC(O)Cn2c(=N)n(Cc3ccccc3)c3ccccc32)cc1.Cl` (stereo not shown), the “hERG current change (%, negative = inhibition) at 10uM” value was -81.6%. On to `CC(C)n1cc(CN2CCCC(C(=O)Nc3cccc(-c4cc5ccccc5[nH]4)c3)C2)cn1` (stereo not shown), for which the “hERG current change (%, negative = inhibition) at 10uM” value is given as -46.3%. Next, `CCOc1ccccc1N1CCN(Cc2cnc(-c3ccccc3)[nH]2)CC1`: -40.6%; `[N-]=C=C1C(=S)NC(=O)[C@H]([n+]2ccccc2)[C@H]1c1ccc(Cl)cc1`: 15.9%; `COc1ccc(C(Sc2ccccc2)c2ccccc2)cc1OC` (stereo not shown): 7.26%. Next, `Cc1ccccc1-n1ncc2c1CC(C)(C)CC2NC(=O)C1=CC(=O)CC(C)(C)O1` (stereo not shown): -4.61%; `Cc1ccc(OCCn2cnc3cc([N+](=O)[O-])ccc3c2=O)cc1`: -8.19%.

As to `CC(=O)N1CCN(C(=S)c2cccc([N+](=O)[O-])c2)CC1`, the “hERG current change (%, negative = inhibition) at 10uM” value is 8.96%. On to `O=C(c1cc2ccccc2o1)N1CCN=C1SCc1cccc(F)c1`, for which the “hERG current change (%, negative = inhibition) at 10uM” value is recorded as -7.82%.

`COC(=O)C(NC(=O)CSc1nc(N)cc(=O)[nH]1)c1ccccc1` (stereo not shown): the “hERG current change (%, negative = inhibition) at 10uM” value is on record as 18.3%. Consider `COc1ccc(-n2cnnc2SC(C)C(=O)Nc2cccc([N+](=O)[O-])c2)cc1` (stereo not shown), for which the “hERG current change (%, negative = inhibition) at 10uM” value is recorded as -59.3%. Regarding `CC(=O)/C=C(\C)N=Nc1c(O)[nH]c2ccccc12`, the “hERG current change (%, negative = inhibition) at 10uM” value was 5.48%. For `COCCCNC(=O)CN(C1CCCCC1)S(=O)(=O)c1ccc(C)cc1` the value was -0.742%; for `CCc1ccc(S(=O)(=O)Nc2cccc(-c3ccc4nnc(C)n4n3)c2)s1`, -11.6%; for `CN(c1ccccc1)c1nc(N)c([N+](=O)[O-])c(NCc2ccccc2)n1`, 17.6%. For `CCN(CC)CC(=O)NC1CC(C)(C)Cc2c1cnn2-c1ccc(F)cc1` (stereo not shown), the “hERG current change (%, negative = inhibition) at 10uM” value amounted to 7.43%. Consider `O=C(Nc1ccccc1N1CCCC1)c1ccccc1Cl`, for which the “hERG current change (%, negative = inhibition) at 10uM” value turned out to be 6.75%. Next, `NS(=O)(=O)c1ccc(NCCCn2ccnc2)c([N+](=O)[O-])c1`: 8.43%; `COc1ccc(OC)c(NC(=O)C2CCCN(S(=O)(=O)c3c(C)noc3C)C2)c1` (stereo not shown): -16.8%. Next, `CCCCn1c2c(c(=N)c3ccccc31)CCC2.I`: -50.3%; `Cc1ccc(C(=O)NC(C)c2ccc(-n3ccnc3)cc2)cc1` (stereo not shown): -54%; `O=C(CSc1nc(=O)n2ccccc2n1)N1N=C(c2cccs2)CC1c1ccc(F)cc1` (stereo not shown): -52.2%. Next, `CCOc1ccc(C(=O)NC(=S)NCc2cccnc2)cc1[N+](=O)[O-]`: -2.86%. As for `CC(C)(C)OC(=O)N1CCC(NC(=O)c2[nH]cnc2C(=O)Nc2ccccc2)CC1`, the “hERG current change (%, negative = inhibition) at 10uM” value is recorded as -15%.

Regarding `COc1ccc(OC)c(S(=O)(=O)N2CCCC(C(=O)NCc3ccco3)C2)c1` (stereo not shown), the “hERG current change (%, negative = inhibition) at 10uM” value came to -5.29%. As for `O=C1CC(NCc2ccc3c(c2)OCO3)C(=O)N1Cc1ccc2c(c1)OCO2` (stereo not shown), the “hERG current change (%, negative = inhibition) at 10uM” value is listed as -4.06%. Next, `O=C(C1=C(O)C(=O)N(CCCn2ccnc2)C1c1ccc(F)cc1)c1ccco1` (stereo not shown): 15.8%. Next, `O=C(CSc1nnc(NC(=O)C2CC2)s1)NCc1ccco1`: -4.21%; `Cc1ccc(-n2nnnc2SCC(=O)Nc2ccc(N3CCN(C)CC3)cc2)c(C)c1`: -21%; `Cc1ccc(S(=O)(=O)N2CCC(C(=O)NCCC3=CCCCC3)CC2)cc1C`: -11.6%.

`C=CCc1ccccc1OCC(O)CN1CCN(C(=O)OCC)CC1.Cl` (stereo not shown): the “hERG current change (%, negative = inhibition) at 10uM” value was found to be -11.3%.
